The list is not random: actives were taken first. Their share in the collection is about 11%.
L3MBTL1 inh: qHTS Assay for the Inhibitors of L3MBTL1; Lethal(3)malignant brain tumor-like protein 1 (Homo sapiens), Q9Y468; AlphaScreen L3MBTL1–H3K9me1 peptide binding; Potency, µM (doses to about 57.1 µM), for inactives: at the top dose activity, negative = inhibition, usual class: inhibitors; 230,000 compounds, 0.66% hits; AID 485360, 2010; also: % is scaled to controls: 0 for no effect and ±100 for the full control effect; nearly all actives have a fitted effect of over 60% in size
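Read-out is AlphaScreen signal from streptavidin donor and nickel chelate acceptor beads (10 ug/mL final each) bridging L3MBTL1 (50 nM) and biotinylated K9-monomethylated H3(1-15) peptide (75 nM), after 30 min compound exposure at room temperature.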
G9a inh: qHTS Assay for Inhibitors of Histone Lysine Methyltransferase G9a; Histone-lysine N-methyltransferase EHMT2 (Homo sapiens), Q96KQ7; G9a H3K9 monomethylation, AlphaScreen, 2 h; Potency, µM (top dose mostly 102 µM), for the others: at the top dose activity, negative = inhibition, most hits filed as inhibitors; 350,000 compounds, 8.8% hits; also: % is scaled to controls: 0 for no effect and ±100 for the full control effect; nearly all actives have a fitted effect of over 75% in size
Target sequence (Q96KQ7 913-1193 limits assumed): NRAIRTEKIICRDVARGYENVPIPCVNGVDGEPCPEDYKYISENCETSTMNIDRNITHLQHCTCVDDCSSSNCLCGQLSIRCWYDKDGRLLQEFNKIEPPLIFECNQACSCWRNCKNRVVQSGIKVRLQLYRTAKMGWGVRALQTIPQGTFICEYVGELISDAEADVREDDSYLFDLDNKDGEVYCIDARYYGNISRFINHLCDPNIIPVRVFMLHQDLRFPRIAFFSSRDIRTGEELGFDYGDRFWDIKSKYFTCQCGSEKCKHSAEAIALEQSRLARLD
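Methyltransferase reactions run at room temperature for 2 h (20 nM enzyme, 500 nM biotin-H3K9 peptide, 20 uM SAM) after a 15 min compound preincubation; product detected by AlphaScreen beads and anti-H3K9me1 antibody.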
HP1b chromo inh: HTS for Inhibitors of HP1-beta Chromodomain Interactions with Methylated Histone Tails; Chromobox protein homolog 1 (Homo sapiens), P83916; AlphaScreen HP1-beta / biotin-H3K9me3 peptide binding; Potency, µM (doses to about 114 µM), inactives show at the top dose activity change, negative = inhibition, most hits filed as inhibitors; 390,000 compounds, 0.56% hits; also: nearly all actives have a fitted effect of over 70% in size
Target sequence (P83916 whole entry, looked up): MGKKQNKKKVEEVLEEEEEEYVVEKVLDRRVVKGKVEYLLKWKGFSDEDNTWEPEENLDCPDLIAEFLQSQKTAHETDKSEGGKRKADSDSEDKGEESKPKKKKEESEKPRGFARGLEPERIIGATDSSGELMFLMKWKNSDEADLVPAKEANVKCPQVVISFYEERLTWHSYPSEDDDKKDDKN
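Compound inhibition of the preformed complex between 50 nM HP1-beta and 50 nM biotinylated H3K9me3 peptide was read by AlphaScreen. Buffer was PBS pH 7.4 with 0.01% Tween-20. Incubations ran 30 min at room temperature, with 10 ug/mL donor/acceptor beads.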
BAZ2B inh: qHTS Assay for Inhibitors of BAZ2B | AID 504333, 2011 | Potency, µM (series often up to 114 µM), inactives show top-dose activity change, negative = inhibition, actives largely listed as inhibitors | AlphaScreen BAZ2B-H3K14Ac peptide displacement | 360,000 compounds, 4.4% hits; also: % is scaled to controls: 0 for no effect and ±100 for the full control effect; nearly all actives have a fitted effect of over 60% in size
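BAZ2B (50 nM) with biotin-H3(5-23)K14Ac peptide (50 nM) in PBS pH 7.4, 0.01% Tween-20, preformed 30 min, then compound 30 min at room temperature; top concentration 110uM. AlphaScreen streptavidin donor/nickel chelate acceptor beads (10 ug/mL final), 20 min dark, signal read.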
JMJD2A Tudor inh: qHTS Assay for Inhibitors of JMJD2A-Tudor Domain; Potency, µM (titrated, usually from 114 µM), inactives show at the highest dose activity change, negative = inhibition, actives largely listed as inhibitors; Lysine-specific demethylase 4A (Homo sapiens), O75164; AID 504339, 2011; AlphaScreen JMJD2A-Tudor / H3K4me3 peptide binding; 390,000 compounds, 4.4% hits; also: % is scaled to controls: 0 for no effect and ±100 for the full control effect; nearly all actives have a fitted effect of over 50% in size
The depositor's hits bear a star; ? = inconclusive; . = no result given; [ ] = dose if it differs, or a comment. Calls follow the shape of the dose curve; as a rule, active = well fitted inhibition curve with a large enough effect; inconclusive = small, poorly fitted or top-dose-only effect; inactive = no such curve, though single readings can be large or run the other way. Potency is read from the fitted curve at half-maximal effect.

SMILES	L3MBTL1 inh	G9a inh	HP1b chromo inh	BAZ2B inh	JMJD2A Tudor inh
O=C(NN1CCCCC1)c1cccc2ccccc12	8%	-2%	24%	-1%	-25%
CCOc1cc(CN2CCN(c3ccc(C(C)=O)cc3)CC2)ccc1OC	-1%	32µM*	?	56µM*	1.4µM*
CC(N)(Cc1ccc(O)c(O)c1)C(=O)O (centres undefined)	.	0.95µM*	.	.	.
C#CCOCCOCCOCCNc1nc(N2CCOCC2)nc(N2CCN(C(=O)[C@H](CCCN=C(N)N)n3cc(C(N)[C@@H](C)CC)nn3)CC2)n1 (some centres undefined)	11%	.	28%	.	-20%
O=C(COc1ccc(Br)cc1)N/N=C1/SCC(=O)N1Cc1ccco1	-14%	-44%	?	?	16µM*
COC(=O)c1ccc(Oc2cc(C)nc(SC)n2)cc1	5%	11%[59 µM]	?	4%	28µM*
O=C(c1cccs1)N1CCCc2cc(NS(=O)(=O)c3ccc(Br)cc3)ccc21	.	-27%[59 µM]	-7%	-25%	-33%
COc1ccc(CC(=O)NCc2n[nH]c(=S)n2-c2ccccc2)cc1	.	14µM*	45%	-2%	?
O=C(O)Cn1c(=O)c2c3c(sc2n(Cc2ccccc2)c1=O)CCCC3	.	-34%	59%	89µM*	0%
CN1CCC(=NNC(=O)C(=O)NC2CCCCC2)CC1	.	-13%	8%	-12%	?
Cc1ccc(C(=O)N/C(=C\c2ccc(-c3ccccc3[N+](=O)[O-])o2)C(=O)NCCCN2CCOCC2)cc1	.	45µM*	0%	?	?
Cc1ccc2c(c1)N(C(=O)CSc1nncn1C)C(C)(C)c1ssc(=S)c1-2	?	14µM*	-33%	.	79µM*
Nc1nonc1-n1nnc(C(=O)N/N=C/c2c(Cl)cccc2Cl)c1CN1CCOCC1	.	-9%	20%	5%	-2%
CCN(C(=O)CSc1ccc2ccccc2n1)C1CCCCC1	6%	.	82%	.	15%
COc1ccc(Br)cc1CNC(=O)CN1C(=O)c2cccnc2Oc2ccc(C)cc21	.	8%[59 µM]	24%	-3%	?
CCOc1ccc(CNC(=O)c2ccc(Sc3ccc(C)cc3)c(N)c2)cc1OC	.	-1%[59 µM]	19%	?	?
Nc1cc(-c2ccccc2)nn1S(=O)(=O)c1ccc(Br)cc1	.	50µM*	32%	-7%	-30%
Cc1ccc(NC(=O)c2c(C)oc3ccc(O)c(CN4CCCCCC4)c23)cc1	.	-26%[59 µM]	-26%	-22%	-30%
CC(Nc1oc(-c2ccc(COc3ccccc3)o2)nc1C#N)c1ccccc1 (centres undefined)	.	?	-15%	?	-30%
Cc1ccc(-c2ccc(/C=C/C(=O)c3ccccc3)o2)cc1	-12%	-19%[59 µM]	-6%	?	-20%
O=C(Nc1ccccn1)c1cccs1	.	-3%[59 µM]	?	15%	?
Clc1ccc(CN2CCN(c3ncccn3)CC2)c(Cl)c1	8%	.	?	?	18µM*
Cc1cccc(N=CC=C2OC(C)(C)C(C)(C)O2)c1	1%	?	31%	-14%	-14%
C=CCn1c(SCC(=O)c2ccccc2)nnc1-c1ccc2c(c1)OCO2	.	20µM*	-19%	?	35µM*
COc1ccccc1C(=O)C1Nc2ccccc2-c2nnc(SC)nc2O1 (centres undefined)	9%	7.1µM*	-4%	2%	-35%
SMILES	L3MBTL1 inh	G9a inh	HP1b chromo inh	BAZ2B inh	JMJD2A Tudor inh
COc1ccc(/C=C\c2onc(C)c2S(=O)(=O)N2CCC(C(=O)Nc3ccc(F)cc3F)CC2)cc1	.	0%[59 µM]	23%	.	-7%
O=C(CN1C(=O)c2cccnc2Oc2ccc(Cl)cc21)NCCCN1CCCCC1	.	-2%[59 µM]	24%	-2%	-9%
COc1ccc(NC(=O)CNc2ccc(C#N)cc2)cc1	.	50µM*	27%	-15%	-8%
O=C(c1ccccc1)N1CCN(Cc2cccc(Oc3ccccc3)c2)CC1	0%	16µM*	-11%	50µM*	40µM*
O=C(c1ncn[nH]1)N1CCN(c2nc(-c3ccccc3)cs2)CC1	-3%	?	-18%	-34%	-35%
Cc1ccc(-n2c([C@@H]3C[C@H]3c3ccccc3)n[nH]c2=S)cc1	-3%	0.5µM*	27%	-33%	-22%
Nc1ccc(-n2nncc2-c2ccc(Cl)cc2)cc1	.	7.1µM*	-4%	-7%	?
COc1cccc(C(=O)NCCS(=O)(=O)N2CCC(C)CC2)c1	7%	35µM*	16%	6%	-6%
CCOC(=O)c1ccccc1NC(=O)N1CCCn2nc(C)cc21	.	-3%[59 µM]	4%	-15%[57.1 µM]	-25%
CC1CCC(=O)N(CCC#N)CC1 (centres undefined)	2%	50µM*	23%	-30%	-8%
CCCNC(=O)Cc1c(C)n(C(=O)c2ccc(Cl)cc2)c2ccc(OC)cc12	.	.	24%	1%	-12%
CC1CC(C)(C)NC(=S)N1CCC(=O)N1CCc2ccccc21 (centres undefined)	-8%	45µM*	20%	-12%	-4%
CC(C)CNC(=O)CSc1nc2scc(-c3ccccc3)c2c(=O)[nH]1	-1%	11µM*	18%	-24%	-17%
Cc1c(C(=O)NC(C)c2ccccc2)sc2ncnc(N(C)C3CCCCC3)c12 (centres undefined)	.	6%[59 µM]	25%	-3%	-17%
CCCC(=O)Nc1cc(-c2nc3cccnc3s2)ccc1C	.	?	-15%	?	-34%
Cc1[nH]n(-c2ncc(-c3ccccc3)s2)c(=O)c1C(c1ccc(Cl)cc1)C(C#N)C#N (centres undefined)	-17%	?	?	40µM*	40µM*
COc1cc(CNn2cn[nH]c2=S)cc(Br)c1OCc1ccccc1F	2%[11.4 µM]	10µM*	21%	?	?
N#CC(=C1Nc2ccccc2N1)S(=O)(=O)c1ccccc1	4%	.	-17%	-12%	25µM*
O=C(CSc1nnc(-c2ccco2)o1)NC(=O)Cc1ccccc1	.	?	16%	79µM*	-17%
COc1ccc(Cn2c(CCC(=O)Nc3cc(C)cc(C)c3)nc3cccnc32)cc1	.	4%[59 µM]	-2%	-11%	-28%
CCc1ccc(NC(=O)Cn2ccn(-c3ccc(C)c(C)c3)c(=O)c2=O)cc1	.	-25%[59 µM]	50%	-24%	12%
O=C(CSc1nnnn1Cc1ccccc1)N1CCN(c2ccccc2)CC1	-2%	45µM*	2%	-8%	89µM*
Cc1ccc(C(=O)CC2(O)C(=O)N(C)c3ccccc32)s1 (centres undefined)	-23%	45µM*	47%	-10%	3%
Cc1cc(N)c2cc(NC(=O)/C=C/c3ccccc3Cl)ccc2n1	-24%	25µM*	-20%	?	63µM*

From PubChem
